Data as given in PubChem BioAssay (NCI).
The panel holds about 79,000 compounds, 15% with a hit somewhere; the sample as a whole holds those more often. A number with no mark means an inactive call. The source made the active and inactive calls. No stated cut-off is given here; in the data, active means growth inhibition above about 70%; inactive means the rest.

What was measured:
[1] = NCI Yeast Anticancer Drug Screen. Data for the rad50 strain (AID 155);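 further: 0% = growth of vehicle-only cultures of the same strain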; conditions: S. cerevisiae rad50 strain growth inhibition; at 50.0 µM; stronger effect = higher value
Method in brief: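 Readout: growth inhibition relative to vehicle-treated cultures. Compound exposure was carried out in a genetically defined yeast strain deficient in DNA damage repair.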

[2] = NCI Yeast Anticancer Drug Screen. Data for the mec2-1 strain (AID 157); conditions: S. cerevisiae mec2-1 strain, at 50.0 µM, stronger effect = higher value
Method in brief: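 mec2-1 yeast strain, carrying an alteration in DNA damage repair or cell cycle control, was exposed to compounds; growth inhibition was measured relative to vehicle-treated controls.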

[3] = NCI Yeast Anticancer Drug Screen. Data for the sgs1 mgt1 strain (AID 161);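 further: 0% = growth of cultures given vehicle only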; conditions: S. cerevisiae sgs1 mgt1 strain, at 50.0 µM, stronger effect = higher value
Method in brief: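 Growth of a repair-deficient yeast mutant was monitored after compound treatment and expressed as inhibition relative to vehicle-treated cultures.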

[4] = NCI Yeast Anticancer Drug Screen. Data for the cln2 rad14 strain (AID 165);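 further: 0% = growth equal to vehicle treated cultures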; conditions: S. cerevisiae cln2 rad14 strain, at 50.0 µM, stronger effect = higher value
Method in brief: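 Yeast carrying cln2 and rad14 alterations (cell cycle control and DNA damage repair) were exposed to compounds. Growth inhibition was measured against vehicle-treated controls.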

[5] = NCI Yeast Anticancer Drug Screen. Data for the bub3 strain (AID 167); conditions: S. cerevisiae bub3 mutant strain, at 50.0 µM, stronger effect = higher value
Method in brief: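 Readout: yeast growth inhibition, expressed relative to vehicle-only wells. The test organism is a mutant strain from a panel with lesions in DNA repair or checkpoint genes.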

[6] = NCI Yeast Anticancer Drug Screen. Data for the mlh1 rad18 strain (AID 175); conditions: S. cerevisiae mlh1 rad18 strain growth inhibition; at 50.0 µM; stronger effect = higher value
Method in brief: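 Growth inhibition of the yeast strain was measured after compound exposure and expressed relative to vehicle-treated controls. The strain carries defined defects in DNA damage repair.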

Row | SMILES | growth inhibition [1] | growth inhibition [2] | growth inhibition [3] | growth inhibition [4] [%] | growth inhibition [5] [%] | growth inhibition [6]
1 | CN1C2CCC1[C@@H](COC(=O)c1ccccc1)[C@@H](O)C2 (some centres undefined) | -9.15% | -14.6% | -15.6% | -27.4 | -3.55 | -61%
2 | CC(C)(O)OC1COC(C2CS2)C1O (centres undefined) | 18.1% | 15.6% | 3.95% | 34.8 | 29.6 | -22.4%
3 | C=COC(N)=O | 0.8% | -2.7% | 5.05% | -0.9 | 0.05 | -8.15%
4 | CC1(C)CN=C(NN=C(/C=C/c2ccc(C(F)(F)F)cc2)/C=C/c2ccc(C(F)(F)F)cc2)NC1 | 21.6% | 10.4% | 15.3% | 20.2 | 32.2 | 46.8%
5 | c1ccc(CC2NC(Cc3ccccc3)N3C(Cc4ccccc4)N23)cc1 (centres undefined) | -2.65% | 1.9% | 0.9% | -6.25 | 9 | 3.45%
6 | O=[N+]([O-])c1ccccc1CBr | 52.8% | 34.5% | 57% | 34.9 | 33.5 | 42%
7 | COC(=O)CCSP(=S)(Oc1ccccc1)Oc1ccccc1 | -0.2% | 7.85% | 12.3% | 4.25 | 36.5 | 9.1%
8 | CC([OH2+])CNCCN.CC([OH2+])CNCCN.O=[N+]([O-])[O-].[Cu+2] (centres undefined) | -10.1% | -8.95% | 5.25% | -39.6 | -0.7 | 0.2%
9 | CCOC(=O)P(=O)(OCC)OCC | 6.9% | -37.2% | -11% | -1.2 | 4.95 | -1.1%
10 | O=C1NC(=O)C(C(=O)C(=O)Nc2cccc(C(F)(F)F)c2)C(=O)N1 | -17.7% | 0.1% | -44.7% | -1.75 | -31 | -40.9%
11 | Nc1ccc(C(=O)O)c([As](O)O)c1 | -6.95% | 8.55% | -1% | 4.35 | -4.3 | 0.65%
12 | NC(=O)C[CH2][Sn]([Cl])([Cl])[CH2]CC(N)=O | -5.65% | -5.5% | 3.55% | 5.3 | 7.9 | -7%
13 | C=CC1CN2CCC1CC2C(O)c1ccnc2ccccc12 (centres undefined) (tested in a mixture with another compound) | -3.9% | -17.1% | -5.4% | -4.05 | -1.4 | 1.75%
14 | CN1CCCC1c1ccc[n+](C)c1 (centres undefined) | -2.95% | 1.85% | 5.6% | -8.65 | 2.1 | 3.35%
15 | O=C(Sc1c[nH]c(=O)[nH]c1=O)c1ccc(N(CCCl)CCCl)cc1 | 29.6% | -18.4% | 19.9% | -24.8 | -6.3 | -1.05%
16 | CCOP(=O)(OCC)C(=O)N(CC)CC | 12.2% | 21.9% | 10.6% | 7.15 | 20.8 | 1.45%
17 | CCOP(=O)(OCC)Oc1ccncc1 | -2.8% | -0.3% | -7.6% | -4.25 | 7.75 | 4.1%
18 | C[CH2][Sn]([CH2]C)([S]c1nc(O)cc(=O)[nH]1)[S]c1nc(O)cc(=O)[nH]1 | 32.5% | 41.9% | -18.1% | 7.9 | 21.9 | 25.1%
19 | Clc1ccc(C2CC3CCCCN3O2)cc1 (centres undefined) | 13.6% | 3% | 5.9% | -1.1 | 11.6 | 5.45%
20 | CC(C)(N)Cc1ccc(N)cc1 | 15.2% | -1.55% | 7.15% | 18.4 | 2.5 | 24.4%

Row | SMILES | growth inhibition [1] | growth inhibition [2] | growth inhibition [3] | growth inhibition [4] [%] | growth inhibition [5] [%] | growth inhibition [6]
21 | C(=C\c1cccs1)/CN1CCC2CCC(C2)C1 (centres undefined) | -3.25% | -4.15% | 2.1% | -17.1 | 6.35 | -10.8%
22 | O=S(=O)(O)C1CCC(O)C2[N-]CCCC21.O=S(=O)(O)C1CCC(O)C2[N-]CCCC21.[Zn+2] (centres undefined) | 1.75% | 0.9% | 6.2% | 25.8 | -10.7 | 5.05%
23 | Nc1ccc([As](=O)(O)O)cc1 | 27.8% | 19.8% | 14.9% | 11.8 | 7.9 | 21.3%
24 | CCC(=O)C(c1ccccc1)(c1ccccc1)C(C)CN(C)C (centres undefined) | -8.7% | -9.2% | 9.35% | -5.55 | -4.9 | -6.35%
25 | COc1cc2c(c(OC)c1O)-c1ccc(OC)c(=O)cc1[C@@H](NC(=O)C(F)(F)F)CC2 | 14.5% | 28.3% | -3.25% | 15.7 | 7.9 | 11.3%
26 | CC(=O)OCC1OC([Se-])C(OC(C)=O)C(OC(C)=O)C1OC(C)=O.N#CCC[PH+](CCC#N)CCC#N.[Au+] (centres undefined) | 7.35% | 6.75% | -4.55% | -15.8 | 1.75 | 10.1%
27 | O=[N+]([O-])c1cc(S(=O)(=O)O)cc([N+](=O)[O-])c1Cl | 8.35% | 7% | 2.85% | 50.5 | -17 | 24.8%
28 | O=P1(Oc2ccccc2)N(CCCl)CCN1c1ccccc1 (centres undefined) | -12.2% | -44.8% | 7.15% | 13.2 | 32.1 | -4.65%
29 | CC(=O)NC1C([Se][As](C)C)OC(COC(C)=O)C(OC(C)=O)C1OC(C)=O (centres undefined) | -15.2% | -20.4% | 23.6% | -7.3 | -2.95 | -6.5%
30 | NC(N)=N/N=C/c1ccc(Cl)c(Cl)c1 | 8.45% | -3.15% | -8.2% | -9.25 | -3.6 | 21.4%
31 | CCC(C)OP(=S)(S)OC(C)CC.[Zn+2] (centres undefined) | 1.8% | 22.3% | -6% | -5.55 | 25.2 | -5.95%
32 | O=C1C=CC(=Nc2ccc(N(CCCl)CCCl)cc2)C=C1 | 39.5% | 18.8% | 13.3% | 3.5 | 7.1 | 3.5%
33 | CCCC(=O)[O-].CCCC(=O)[O-].N.N.N.N.[Co+3].[O-][Cl+3]([O-])([O-])[O-] | -5.15% | -0.75% | -48% | 12.3 | -5.1 | -12.6%
34 | CCCCCC(C)C1C(=O)NC(=O)NC1=O (centres undefined) | 6.4% | 12.9% | 2.65% | 5.7 | 7.8 | -6%
35 | CCOc1ccc(/C=C/c2cc(OC)c(OC)c(OC)c2)cc1 | -27.9% | -21.7% | -23.8% | -10.3 | -8.6 | -34.2%
36 | COc1cc2c(ccc3c4cc(OC)c(OC)cc4c[n+](C)c23)cc1O | -21.7% | -17.9% | -9.9% | 16.4 | -23.8 | -65.8%
37 | CCC1(O)C(=O)OCc2c1cc1n(c2=O)Cc2cc3cc(N)ccc3nc2-1 (centres undefined) | 85% (active) | 88.5% (active) | 77.5% (active) | 56.8 | 56.1 | 72.2% (active)
38 | CCC1CN1P1(=O)OCC(C)(N)CO1 (centres undefined) | -9.45% | 0.7% | -7.35% | 42.6 | -29.1 | -10.6%
39 | CCN1CCOC(CC)(c2cc(Cl)cc(Cl)c2Cl)C1 (centres undefined) | 6.35% | 20.4% | 8.4% | 13.2 | 4.3 | 20.4%
